PubChem BioAssay (NCATS)
Results filed as inconclusive are left out. Entries that show only a call come without a potency. The source made the active and inactive calls. Calls follow the shape of the dose curve; as a rule, active = well fitted curve in the direction sought with a large enough effect; inconclusive = small, poorly fitted or top-dose-only effect, or another doubt; inactive = no such curve, though single readings can be large; an effect the other way counts as inactive or inconclusive.

Legend:
[1] = biological target: Calcium and integrin-binding protein 1 (Homo sapiens) (UniProt Q99828); assay: Primary qHTS for Identification of Calcium Integrin Binding Protein 1 (CIB1) Competitor (AID 1508620);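 also: GST tagged CIB1 binding a fluorescein labelled alphaIIb integrin peptide tracer; top concentration of the series differs between compounds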
Outline: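 Fluorescence polarization competition: CIB1-GST (1 uM final) preincubated with compound 15 min at room temperature, then FITC-labeled alphaIIb peptide (100 nM final) added for another 15 min. Polarization read at Ex 480/Em 540.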

[2] = Primary qHTS for inhibitors of nuclear receptor binding SET domain protein 2 (NSD2) in an isogenic RCH-ACV NSD2 p.E1099K mutant (9B) (AID 1645876); also: nearly all actives have a fitted effect of over 70% in size; also: potency is read from the fitted curve at half-maximal effect
[3] = Primary qHTS for inhibitors of nuclear receptor binding SET domain protein 2 (NSD2) in an RCH-ACV wild type WT cells (2C) (AID 1645877); also: nearly all actives have a fitted effect of over 70% in size; also: potency is read from the fitted curve at half-maximal effect

Calcium and integrin-binding protein 1 (Homo sapiens), sequence (Q99828 whole entry, looked up): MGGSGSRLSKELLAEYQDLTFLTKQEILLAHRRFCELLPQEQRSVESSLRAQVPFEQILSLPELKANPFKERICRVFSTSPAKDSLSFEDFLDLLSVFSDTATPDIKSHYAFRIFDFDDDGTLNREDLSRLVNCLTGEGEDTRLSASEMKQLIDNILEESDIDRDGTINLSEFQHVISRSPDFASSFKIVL

## CC(C)c1ccc(CO)cc1O[C@@H]1O[C@H](CO)[C@@H](O)[C@H](O)[C@H]1O
[1]
  Potency: inactive
[2]
  Potency: inactive
[3]
  Potency: inactive

## Cc1c2cc(c(C(=O)O)c1C)OC1OC(C(O)C(O)C1O)C(O)C(O)C1OC(O2)C(O)C(O)C1O (configuration not stated)
[1]
  Potency: inactive
[2]
  Potency: inactive
[3]
  Potency: inactive

## C[C@@]1(O)[C@H](O)[C@@H](CO)O[C@H]1n1ccc(N)nc1=O
[1]
  Potency: inactive
[2]
  Potency: 20.5 µM (active)
[3]
  Potency: 23 µM (active)

## CCC(C)C(=O)OC1CC(O)C23C4OCC5(C(O)CC2C1(C)C(O)O4)C3C(=O)CC1(C)C(c2ccoc2)CC2OC215 (configuration not stated)
[1]
  Potency: inactive
[2]
  Potency: 0.399 µM (active)
[3]
  Potency: 0.126 µM (active)

## CC1(C)CCCC2(C)C1CC=C1C(=O)OC(O)C12O (configuration not stated)
[1]
  Potency: inactive
[2]
  Potency: inactive
[3]
  Potency: inactive

## COc1c2c(cc3c1-c1c(cc4c(c1OC)OCO4)CC(C)C(C)C3)OCO2 (configuration not stated)
[1]
  Potency: inactive
[2]
  Potency: inactive
[3]
  Potency: inactive

## CC1OC2OC(=O)C3(C)CC4=C(CO)C5=C(CC(=O)C4(C)C(C1=O)C23)C(C)(C)OC(=O)C5 (configuration not stated)
[1]
  Potency: inactive
[2]
  Potency: inactive
[3]
  Potency: inactive

## CC(=O)O[C@H]1CC(C)(C)CC2[C@@]13[C@H](O)C[C@]1(C)[C@@]2(CCC2[C@@]4(C)CC[C@H](O[C@@H]5OC[C@H](O[C@@H]6O[C@H](CO)[C@@H](O)[C@H](O)[C@H]6O[C@@H]6OC[C@@H](O)[C@H](O)[C@H]6O)[C@H](O)[C@H]5O[C@@H]5O[C@H](CO)[C@@H](O)[C@H](O)[C@H]5O)C(C)(C)C4CC[C@]21C)O[C@@H]3O (some centres not stated)
[1]
  Potency: inactive
[2]
  Potency: 0.346 µM (active)
[3]
  Potency: 1.09 µM (active)

## C=C1[C@@H]2CC[C@@H]3[C@@](CCC4C(C(=O)O)(C(=O)O)C[C@@H](O[C@@H]5O[C@H](CO)[C@@H](O)[C@H](O)[C@H]5OC(=O)CC(C)C)C[C@]43C)(C2)[C@H]1O (some centres not stated)
[1]
  Potency: inactive
[2]
  Potency: inactive
[3]
  Potency: inactive

## C=C1C(O)C[C@@H]2C(C(=O)O)=CO[C@@H](O[C@@H]3O[C@H](CO)[C@@H](O)[C@H](O)[C@H]3OC(=O)c3ccc(O)cc3)[C@H]12 (some centres not stated)
[1]
  Potency: inactive
[2]
  Potency: inactive
[3]
  Potency: inactive

## CC(C)(C)c1ccc(S(=O)(=O)Nc2ccc(Cl)cc2C(=O)c2cc[n+]([O-])cc2)cc1
[1]
  Potency: inactive
[2]
  Potency: inactive
[3]
  Potency: inactive

## C(#Cc1nc2ncccc2nc1OCCN1CCCC1)c1ccccc1
[1]
  Potency: inactive
[2]
  Potency: 2.58 µM (active)
[3]
  Potency: 2.3 µM (active)

## C=C[C@H]1[C@H](O[C@@H]2O[C@H](CO)[C@@H](O)[C@H](O)[C@H]2O)OC=C(C(=O)OC)[C@H]1C[C@@H]1c2cc(O)c(O)cc2CCN1C(C)=O
[1]
  Potency: inactive
[2]
  Potency: inactive
[3]
  Potency: inactive

## COC(=O)CC(O)CC(O)/C=C/c1c(C)ccc2c1C(O)CC(C)C2 (configuration not stated)
[1]
  Potency: inactive
[2]
  Potency: inactive
[3]
  Potency: inactive

## O=C(OC1C=C(CO)C2C(OC3OC(CO)C(O)C(O)C3O)OC=CC12)c1ccc(O)cc1 (configuration not stated)
[1]
  Potency: inactive
[2]
  Potency: inactive
[3]
  Potency: inactive

## Cn1c(=O)cc(N2CCCC(N)C2)n(Cc2cc(F)ccc2C#N)c1=O (configuration not stated)
[1]
  Potency: inactive
[2]
  Potency: inactive
[3]
  Potency: inactive

## COC(=O)C[C@H]1[C@]2(C)C3=C(C)[C@H](c4ccoc4)C[C@H]3O[C@@H]2[C@H](OC(C)=O)C2[C@](C)(C(=O)OC)C=CC(=O)[C@@]21C (some centres not stated)
[1]
  Potency: inactive
[2]
  Potency: inactive
[3]
  Potency: inactive

## CC[C@H](C)[C@H](NC(=O)[C@H]([C@@H](C)CC)N(C)C(C)=O)C(=O)N[C@H](C(=O)N[C@@H](CC(C)C)C(=O)[C@@]1(C)CO1)[C@@H](C)O
[1]
  Potency: inactive
[2]
  Potency: 0.0129 µM (active)
[3]
  Potency: 0.0073 µM (active)

## C=C(C)C1CCC(C)C12CC(O)C1(C)OC1C2OC(=O)C(N)CCC(=O)O (configuration not stated)
[1]
  Potency: inactive
[2]
  Potency: inactive
[3]
  Potency: inactive

## CC1(C)CCC2(C(=O)OC3OC(CO)C(O)C(O)C3O)CCC3(C)C(=CCC4C5(C)CCC(O)C(C)(C(=O)O)C5CCC43C)C2C1O (configuration not stated)
[1]
  Potency: inactive
[2]
  Potency: inactive
[3]
  Potency: inactive

## C=C1C[C@]23C[C@H]1CC[C@H]2[C@]1(C)CCC[C@@](C)(C(=O)O)[C@H]1[C@@H]3C(=O)O
[1]
  Potency: inactive
[2]
  Potency: inactive
[3]
  Potency: inactive

## Cc1ccccc1CN1C2=NCCN2C(=O)C2=C1CCN(Cc1ccccc1)C2
[1]
  Potency: inactive
[2]
  Potency: inactive
[3]
  Potency: inactive

## C[C@@H]1C[C@@H]([C@@H](O)C(C)(C)O)O[C@H]2C[C@@]3(C)C(=C12)C[C@H](O)[C@H]1[C@@]2(C)CCC(=O)C(C)(C)C2CC[C@@]13C (some centres not stated)
[1]
  Potency: inactive
[2]
  Potency: inactive
[3]
  Potency: inactive

## COc1c(C)c(OCC(O)C(C)(C)O)cc2c1COC2=O (configuration not stated)
[1]
  Potency: inactive
[2]
  Potency: inactive
[3]
  Potency: inactive
